Data as given in PubChem BioAssay (Tox21).
Inconclusive results are not listed. Entries that show only a call come without a potency. Activity calls are given as the source filed them. Unless noted, calls come from the whole dose curve; as a rule, active = well fitted curve in the direction sought with a large enough effect in the repeat runs; inconclusive = weak or mixed curves; inactive = no such curve, though single readings can be large; an effect the other way counts as inactive or inconclusive.

Legend:
[1] = qHTS assay to identify small molecule agonists of the peroxisome proliferator-activated receptor delta (PPARd) signaling pathway - cell viability counter screen (AID 743211); note: nearly all actives have a fitted effect of over 55% in size
Outline: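 Following 5 h plating at 37 C and 5% CO2, PPARd UAS-bla HEK293H cells took up test compounds for 17 h. Viability was quantified by luminescence 30 min after CellTiter-Glo addition at room temperature.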

[2] = qHTS assay to identify small molecule antagonists of the peroxisome proliferator-activated receptor delta (PPARd) signaling pathway - cell viability counter screen (AID 743213); note: nearly all actives have a fitted effect of over 50% in size
Outline: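 Viability counter-screen, qHTS format: PPARd-bla HEK293H, L165041 300 nM final, 17 h compound exposure at 37 C, CellTiter-Glo luminescence after 30 min RT.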

[3] = qHTS assay to identify small molecule agonists of the farnesoid-X-receptor (FXR) signaling pathway - cell viability counter screen (AID 743218); note: nearly all actives have a fitted effect of over 45% in size
Outline: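 Luminescence from CellTiter-Glo, read after 30 min at RT, reports viability of GeneBLAzer FXR-UAS-bla HEK 293T cells treated 16 h with compounds in the wells used for the beta-lactamase reporter.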

[4] = qHTS assay to identify small molecule antagonists of the farnesoid-X-receptor (FXR) signaling pathway - cell viability counter screen (AID 743221; active = well fitted cell-killing curve with a large enough effect in the repeat runs, not every such curve was filed as active; note: nearly all actives have a fitted effect of over 50% in size)
Outline: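 Compound effects on cell number were measured as CellTiter-Glo luminescence in HEK 293T cells expressing FXR-UAS-bla, after 16 h at 37 C with 50 uM CDCA (final).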

[5] = molecular target: Vitamin D3 receptor (Homo sapiens) (UniProt P11473); test: qHTS assay to identify small molecule agonists of the vitamin D receptor (VDR) signaling pathway (AID 743222; calls by dose curve)
Vitamin D3 receptor (Homo sapiens), sequence (P11473 whole entry, looked up): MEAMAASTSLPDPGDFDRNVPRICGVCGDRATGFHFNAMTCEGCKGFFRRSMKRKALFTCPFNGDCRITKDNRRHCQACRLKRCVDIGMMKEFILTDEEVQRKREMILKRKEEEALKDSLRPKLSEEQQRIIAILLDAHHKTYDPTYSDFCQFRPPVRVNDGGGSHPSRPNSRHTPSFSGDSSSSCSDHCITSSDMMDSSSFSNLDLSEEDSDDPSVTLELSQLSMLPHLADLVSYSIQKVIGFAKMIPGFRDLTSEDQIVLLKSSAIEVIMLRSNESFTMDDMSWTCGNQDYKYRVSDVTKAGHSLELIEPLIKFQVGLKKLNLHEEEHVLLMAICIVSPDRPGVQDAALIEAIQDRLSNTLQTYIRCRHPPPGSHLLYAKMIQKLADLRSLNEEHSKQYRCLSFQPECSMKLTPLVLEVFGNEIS
Outline: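 Beta-lactamase reporter readout (LiveBLAzer B/G FRET, 2 h RT) in VDR-bla cells after 16 h compound treatment at 37C, 5% CO2; cells pre-incubated 4 h before pin transfer of DMSO solutions.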

[6] = molecular target: Vitamin D3 receptor (Homo sapiens) (UniProt P11473); test: qHTS assay to identify small molecule antagonists of the vitamin D receptor (VDR) signaling pathway (AID 743223; active = well fitted inhibition curve with a large enough effect in the signal ratio in the repeat runs, not every such curve was filed as active; the % refers to the signal ratio)
Outline: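 Beta-lactamase activity in VDR-bla cells is measured by FRET substrate fluorescence (2 h, room temperature) after cells spend 16 h at 37C with test compound and 3 nM final 1alpha,25-dihydroxyvitamin D3.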

[7] = qHTS assay to identify small molecule agonists of the vitamin D receptor (VDR) signaling pathway - cell viability counter screen (AID 743224); note: series mostly up to about 63 µM; nearly all actives have a fitted effect of over 50% in size
Outline: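 Cytotoxicity counter screen: VDR-bla cells, 16 h compound exposure at 37C, 5% CO2; CellTiter-Glo luminescence, 30 min RT, same wells as bla read.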

[8] = qHTS assay to identify small molecule antagonists of the vitamin D receptor (VDR) signaling pathway - cell viability counter screen (AID 743225); note: nearly all actives have a fitted effect of over 50% in size
Outline: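 In this counter screen, VDR-bla HEK 293T cells receive test compound plus 3 nM final calcitriol for 16 h at 37C. Room-temperature steps of 2 h with the beta-lactamase substrate, then 30 min with CellTiter-Glo, precede the luminescence read.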

[9] = qHTS assay to identify small molecule agonists of the NFkB signaling pathway (AID 1159509; active = well fitted curve in the direction sought with a large enough effect in the signal ratio in the repeat runs, not every such curve was filed as active; the % refers to the signal ratio; note: series mostly up to about 61 µM)
Outline: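 Beta-lactamase reporter assay run in quantitative high-throughput format on an NF-kB-responsive ME-180 line, with 5 hr compound treatment and a FRET-based blue/green fluorescence readout.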

[10] = qHTS assay to identify small molecule agonists of the NFkB signaling pathway - cell viability counter screen (AID 1159515; calls by dose curve; note: series mostly up to about 61 µM; nearly all actives have a fitted effect of over 55% in size)
Outline: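 ME-180 NFkB-bla cells, 2,000/well; overnight attach; compound 5 hr, 37 C/5% CO2; LiveBLAzer substrate 1.5 hr RT; then CellTiter-Glo in same wells, 30 min RT, luminescence read.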

[11] = qHTS assay to identify small molecule agonists of the endoplasmic reticulum stress response signaling pathway (AID 1159516; active = well fitted activation curve with a large enough effect in the signal ratio in the repeat runs, not every such curve was filed as active; the % refers to the signal ratio)
Outline: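 HeLa ESRE-bla reporter line; cpd 5 h, 37 C/5% CO2; LiveBLAzer B/G FRET substrate 2 h RT; ex 405, em 460/530 nm.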

[12] = qHTS assay to identify small molecule agonists of the endoplasmic reticulum stress response signaling pathway - cell viability counter screen (AID 1159517; calls by dose curve)
Outline: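 After overnight attachment, ESRE-bla HeLa cells were treated with Tox21 library compounds for 5 hr. CellTiter-Glo luminescence, read 30 min post-addition at room temperature, reported viability.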

[13] = qHTS assay to identify small molecule antagonists of the retinoid-related orphan receptor gamma (ROR-gamma) signaling pathway - cell viability counter screen (AID 1159520); note: nearly all actives have a fitted effect of over 50% in size
Outline: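 Cytotoxicity was read from cellular ATP (CellTiter-Glo luminescence) after 16 hr at 37 C with 1 uM doxycycline induction. The inducer was added 2 hr after compound transfer to Tet-on ROR gamma CHO cells.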

[14] = molecular target: Nuclear receptor ROR-gamma (Homo sapiens) (UniProt P51449); test: qHTS assay to identify small molecule antagonists of the retinoid-related orphan receptor gamma (ROR-gamma) signaling pathway (AID 1159521; note: nearly all actives have a fitted effect of over 50% in size; note: potency is the fitted concentration of half-maximal effect)
Outline: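 Screening format: cell-based luciferase reporter in CHO cells with doxycycline-inducible RORγ. Compound pre-exposure lasts 2 h, doxycycline is 1 uM final, induction runs 16 h at 37 C, and ONE-Glo luminescence is read.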

[15] = qHTS assay to identify small molecule agonists of the AP-1 signaling pathway - cell viability counter screen (AID 1159525; calls by dose curve; note: nearly all actives have a fitted effect of over 55% in size)
Outline: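 Intracellular ATP by Cell Titer Glo luminescence (30 min, RT) in the same ME-180 AP-1-bla wells after the 5 h compound exposure at 37 °C. Normalised to tetra n-octyl ammonium bromide and DMSO controls.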

[16] = qHTS assay to identify small molecule agonists of the AP-1 signaling pathway (AID 1159526; calls by dose curve)
[17] = molecular target: Peroxisome proliferator-activated receptor delta (Homo sapiens) (UniProt Q03181); test: qHTS assay to identify small molecule agonists of the peroxisome proliferator-activated receptor delta (PPARd) signaling pathway (AID 743212; calls by dose curve)
Peroxisome proliferator-activated receptor delta (Homo sapiens), sequence (Q03181 whole entry, looked up): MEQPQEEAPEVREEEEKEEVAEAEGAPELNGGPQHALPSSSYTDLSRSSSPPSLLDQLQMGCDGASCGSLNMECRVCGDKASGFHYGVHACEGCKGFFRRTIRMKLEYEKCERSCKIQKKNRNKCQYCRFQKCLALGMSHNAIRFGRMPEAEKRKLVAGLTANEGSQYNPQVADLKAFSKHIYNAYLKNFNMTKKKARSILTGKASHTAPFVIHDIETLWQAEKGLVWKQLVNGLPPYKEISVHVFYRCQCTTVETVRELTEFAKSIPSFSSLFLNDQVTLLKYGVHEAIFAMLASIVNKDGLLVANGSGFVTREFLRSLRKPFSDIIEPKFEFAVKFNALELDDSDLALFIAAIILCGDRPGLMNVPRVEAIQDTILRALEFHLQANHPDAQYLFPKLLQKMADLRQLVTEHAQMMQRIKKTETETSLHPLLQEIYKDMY
Outline: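 Steps: seed PPARd-bla HEK293H cells; incubate 5 h, 37 C, 5% CO2; add compounds in DMSO; incubate, 37 C; add LiveBLAzer B/G FRET substrate; hold 2 h at room temperature; measure fluorescence.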

[18] = molecular target: Peroxisome proliferator-activated receptor delta (Homo sapiens) (UniProt Q03181); test: qHTS assay to identify small molecule antagonists of the peroxisome proliferator-activated receptor delta (PPARd) signaling pathway (AID 743215; active = well fitted inhibition curve with a large enough effect in the signal ratio in the repeat runs, not every such curve was filed as active; the % refers to the signal ratio;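 note: cells stimulated with agonist L165041 at 300 nM final during compound exposure; series mostly up to about 62 µM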)
Outline: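 HEK293H GeneBLAzer PPARd UAS-bla reporter cells; cpd + L165041 300 nM final, 17 h 37 C; LiveBLAzer B/G FRET substrate 2 h RT; fluorescence intensity read-out. Antagonist mode.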

[19] = molecular target: Bile acid receptor (Homo sapiens) (UniProt Q96RI1); test: qHTS assay to identify small molecule antagonists of the farnesoid-X-receptor (FXR) signaling pathway (AID 743217; active = well fitted inhibition curve with a large enough effect in the signal ratio in the repeat runs, not every such curve was filed as active; the % refers to the signal ratio; note: potency is the fitted concentration of half-maximal effect)
Bile acid receptor (Homo sapiens), sequence (Q96RI1 whole entry, looked up): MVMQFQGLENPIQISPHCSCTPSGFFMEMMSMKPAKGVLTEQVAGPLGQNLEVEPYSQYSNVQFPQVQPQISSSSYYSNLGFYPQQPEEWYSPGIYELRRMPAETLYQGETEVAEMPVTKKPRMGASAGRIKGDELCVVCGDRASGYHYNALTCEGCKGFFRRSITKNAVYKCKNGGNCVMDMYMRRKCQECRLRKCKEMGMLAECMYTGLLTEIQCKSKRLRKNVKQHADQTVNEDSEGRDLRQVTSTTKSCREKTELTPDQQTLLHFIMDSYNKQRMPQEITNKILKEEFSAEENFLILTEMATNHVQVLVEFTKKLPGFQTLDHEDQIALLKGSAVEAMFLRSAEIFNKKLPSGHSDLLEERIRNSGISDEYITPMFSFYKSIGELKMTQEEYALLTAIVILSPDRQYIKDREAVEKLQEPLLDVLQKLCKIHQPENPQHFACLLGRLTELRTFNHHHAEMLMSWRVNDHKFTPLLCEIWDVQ
Outline: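 Read-out: beta-lactamase FRET fluorescence (LiveBLAzer B/G substrate, 2 h, room temperature) in GeneBLAzer FXR-UAS-bla HEK 293T cells. Compounds were co-dosed with 50 uM chenodeoxycholic acid (final) and incubated 16 h at 37 °C.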

[20] = molecular target: Bile acid receptor (Homo sapiens) (UniProt Q96RI1); test: qHTS assay to identify small molecule agonists of the farnesoid-X-receptor (FXR) signaling pathway (AID 743220; active = well fitted activation curve with a large enough effect in the signal ratio in the repeat runs, not every such curve was filed as active; the % refers to the signal ratio)
Outline: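 FXR-UAS-bla HEK 293T cells carrying a UAS-driven beta-lactamase reporter were plated for 5 h at 37C/5% CO2, then exposed to DMSO-dissolved Tox21 10K compounds for 16 h at 37C. A LiveBLAzer B/G FRET substrate was loaded for 2 h at room temperature before fluorescence reading.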

Structure (SMILES)	Potency [1]	outcome [2]	Potency [3]	outcome [4]	outcome [5]	outcome [6]	Potency [7]	outcome [8]	outcome [9]	outcome [10]	outcome [11]	Potency [12]	Potency [13]	Potency [14]	Potency [15]	outcome [16]	outcome [17]	outcome [18]	Potency [19]	outcome [20]
CNC(=O)Oc1cccc(C(C)C)c1	inactive	inactive	inactive	inactive	inactive	inactive	inactive	inactive	inactive	inactive	inactive	inactive	inactive	inactive	inactive	inactive	–	–	–	–
ClCC(Cl)Cl	inactive	–	inactive	inactive	inactive	–	inactive	inactive	inactive	inactive	inactive	inactive	inactive	inactive	inactive	inactive	inactive	inactive	–	–
CC(C)CC#N	inactive	–	inactive	inactive	inactive	inactive	inactive	inactive	inactive	inactive	inactive	inactive	inactive	inactive	inactive	inactive	inactive	–	inactive	inactive
ClCCOCOCCCl	inactive	inactive	inactive	inactive	inactive	inactive	inactive	inactive	inactive	inactive	inactive	inactive	inactive	inactive	inactive	inactive	–	–	inactive	inactive
CCC(C)n1c(=O)[nH]c(C)c(Br)c1=O (stereo not given)	inactive	inactive	inactive	inactive	inactive	inactive	inactive	inactive	inactive	inactive	inactive	inactive	inactive	inactive	inactive	inactive	–	–	inactive	inactive
CCSC(=O)N(CC)C1CCCCC1	inactive	–	inactive	inactive	inactive	–	inactive	inactive	inactive	inactive	inactive	inactive	inactive	inactive	inactive	inactive	inactive	inactive	inactive	inactive
COc1cc(OC)nc(Sc2cccc(Cl)c2C(=O)O)n1	inactive	inactive	inactive	inactive	inactive	inactive	inactive	–	inactive	inactive	inactive	inactive	inactive	inactive	inactive	inactive	–	–	–	–
CC(=O)Nc1cc([As](=O)(O)O)ccc1O	inactive	–	–	inactive	inactive	–	inactive	inactive	inactive	inactive	inactive	inactive	inactive	inactive	inactive	inactive	inactive	–	inactive	inactive
Nc1cnn(-c2ccccc2)c(=O)c1Cl	inactive	–	inactive	inactive	inactive	–	inactive	inactive	inactive	inactive	inactive	inactive	inactive	inactive	inactive	inactive	–	inactive	–	–
CC(C)(C)C(=O)C(Oc1ccc(Cl)cc1)n1cncn1 (stereo not given)	inactive	–	inactive	inactive	inactive	–	inactive	inactive	inactive	inactive	inactive	inactive	inactive	inactive	inactive	inactive	inactive	–	–	–
CSc1nc(N=[N+]=[N-])nc(NC(C)C)n1	inactive	–	–	inactive	inactive	inactive	–	inactive	inactive	inactive	inactive	inactive	inactive	inactive	inactive	inactive	inactive	–	–	–
COP(=S)(OC)Oc1ccc(S(N)(=O)=O)cc1	inactive	–	inactive	inactive	inactive	inactive	inactive	inactive	inactive	inactive	inactive	inactive	inactive	inactive	inactive	inactive	inactive	inactive	inactive	inactive
Cc1cccc(C#N)c1	inactive	inactive	inactive	inactive	inactive	–	inactive	inactive	inactive	inactive	inactive	inactive	inactive	inactive	inactive	inactive	–	–	inactive	inactive
CC1(C)C(=O)NC(=O)NC1=O	inactive	inactive	inactive	inactive	inactive	–	inactive	inactive	inactive	inactive	inactive	inactive	inactive	inactive	inactive	inactive	–	–	–	–
CCOP(=S)(OCC)Oc1ncn(-c2ccccc2)n1	inactive	inactive	–	inactive	inactive	inactive	inactive	inactive	inactive	inactive	inactive	inactive	inactive	inactive	inactive	inactive	–	–	inactive	inactive
COc1cc(OC)nc(NC(=O)NS(=O)(=O)c2ncccc2OCC(F)(F)F)n1	inactive	–	inactive	inactive	inactive	inactive	inactive	inactive	inactive	inactive	inactive	inactive	inactive	inactive	inactive	inactive	inactive	inactive	inactive	inactive
O=C(Nc1ccccc1)N(Cc1ccc(Cl)cc1)C1CCCC1	inactive	–	–	inactive	–	–	–	inactive	inactive	inactive	inactive	inactive	inactive	61.1 µM (active)	inactive	inactive	inactive	–	54.9 µM (active)	inactive
